# PfHsp90 yeast 2: growth inhibition of yeast expressing Plasmodium Hsp90; inhibition, % at 9.4 µM; S. cerevisiae expressing PfHsp90, BacTiter-Glo ATP, 48 h; yeast lacking PDR1 and PDR3 efflux regulators; 0.32% of 310,000 active;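 active = every replicate shows inhibition above about 80%, whatever the replicate mean, limit read from the data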;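 note: 0% = DMSO neutral controls and 100% = 20 µM radicicol positive controls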
# TIM10 inh: growth inhibitors of TIM10 yeast strain | S. cerevisiae TIM10 strain growth, BacTiter-Glo luminescence, 24 h | AID 463195 | 1.4% of 330,000 active | inhibition, % at 10 µM;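 active = inhibition of 40% or more at the single tested concentration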;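 note: wild-type TIM10 isogenic control strain grown at permissive 25 °C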
# V-ATPase pHluor: regulators of yeast V-ATPase proton transport | 0.37% of 350,000 active | S. cerevisiae, pHLuorin cytosolic pH fluorescence | response, % at 10 µM; in the data active = response mostly above about 7.3%, no sharp cut-off; inactive = mostly below about 5.4%; note: actives read high
# tim10-1 inh: growth inhibitors of tim10-1 mutant yeast | 2.2% of 330,000 active | inhibition, % at 20 µM | S. cerevisiae tim10-1 ts strain growth, BacTiter-Glo, 24 h;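 active = inhibition of at least 40%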;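 note: mutant grown at 25 °C; 0% = DMSO wells with yeast and 100% = wells holding no yeast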
# SKKanGAS inh: blocks kanamycin growth of S. pyogenes SKKanGAS strain; 1.3% of 300,000 active; BacTiter-Glo, 6 h; inhibition, % at 7.5 µM;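 active = mean replicate score, as percent of positive control median, at least 50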;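 note: strain carries kanamycin resistance gene driven by streptokinase promoter and grows in 40 µg/ml kanamycin; loss of luminescence reflects streptokinase promoter inhibition or plain growth inhibition; 0% = median of DMSO wells and 100% = positive control at its reference dose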
# tim23-1 inh: growth inhibitors of tim23-1 mutant yeast; 1.3% of 330,000 active; inhibition, % at 20 µM; S. cerevisiae tim23-1 growth, BacTiter-Glo luminescence, 24 h;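 active = growth inhibition of the mutant yeast at or above 50%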;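 note: temperature-sensitive mutant grown at 25 °C; plate controls were DMSO-treated mutant yeast for no effect and medium wells lacking yeast for full effect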
# tim10-1 confirm: confirmation of tim10-1 mutant yeast growth inhibitors | shares compounds with tim10-1 inh | 56% of 7,400 active | inhibition, % at 20 µM | S. cerevisiae tim10-1 ts strain growth, BacTiter-Glo, 24 h | AID 463213;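 active = inhibition of yeast growth at or above a set limit in either of two repeat tests at 20 µM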;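 note: tim10-1 mutant grown at permissive 25 °C to find synthetic lethal compounds; 0% = DMSO yeast wells and 100% = medium wells without yeast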
# TIM10 conf: TIM10 yeast growth inhibition, confirmed; AID 463215; inhibition, % at 10 µM; 63% of 4,600 active; S. cerevisiae tim10 strain growth, BacTiter-Glo luminescence, 24 h; shares compounds with TIM10 inh;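 active = inhibition of yeast growth at or above a set limit in either of two replicates at 10 µM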;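 note: this counterscreen used the strain with wild-type TIM10; 0% = yeast with DMSO and 100% = medium wells lacking yeast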
# The depositor's hits bear a star; ? = inconclusive; nt = not tested or not shown. This is a sample that favours compounds with a hit; in the whole collection about 4.6% have one here.
SMILES,PfHsp90 yeast 2,TIM10 inh,V-ATPase pHluor,tim10-1 inh,SKKanGAS inh,tim23-1 inh,tim10-1 confirm,TIM10 conf
COc1ccc2cc3cc(C(=O)NCCCN4CCOCC4)oc3nc2c1,24,79*,3,58*,14,45,67*,81*
O=C(CSc1cn(CCNC(=O)c2cccs2)c2ccccc12)NC1CCCC1,-2,-3,2,5,4,16,nt,nt
N/C(Cc1ccc(Cl)cc1)=N\OC(=O)c1ccc2ccccc2c1,5,75*,-2,64*,-4,50,60*,3
CN(CC(=O)Nc1cccc(F)c1)C(=O)CCNC(=O)c1ccco1,-38,-6,0,-15,-10,-12,nt,nt
COc1ccc(Cl)cc1NC(=O)CN(C)C(=O)c1ccc(-n2cncn2)cc1,-17,3,0,6,nt,12,nt,nt
O=[N+]([O-])c1cccc2ccc(/C=C/c3ccc(Cl)cc3)nc12,6,3,-4,21,3,1,nt,nt
CN(Cc1cnn(C)c1)Cc1nc(-c2ccc(Cl)cc2)no1,10,-2,0,6,-4,14,nt,nt
CC(C)(C)OC(=O)C[C@H]1C/C=C\C[C@@H](CC(=O)NCCO)C(=O)NC[C@@H](c2ccccc2)OC1=O,6,6,-4,0,nt,7,nt,nt
COc1ccc([N+](=O)[O-])cc1NS(=O)(=O)c1ccc(C)cc1,6,20,2,-1,10,35,nt,nt
O=C(Nc1ccc2nc(-c3ccco3)[nH]c2c1)c1cccs1,-6,66*,-4,40,-5,23,18,-4
Cn1c(=O)c2c(ncn2CC(COCc2ccccc2)OCc2ccccc2)n(C)c1=O (stereo not drawn),7,15,-6,15,2,10,nt,nt
CCOC(=O)c1c(N2C(=O)CC(Sc3ccccc3C(=O)O)C2=O)sc2c1CCCC2 (stereo not drawn),22,43*,2,54*,-6,31,44*,40*
CCCCN(CC)CCCNC(=O)c1cc2cc3ccc(OC)cc3nc2o1,2,66*,-4,43*,5,47,44*,-21
CCn1c(CNc2ccc(C)cc2)nnc1SCC(N)=O,nt,-27,2,5,-6,6,nt,nt
COc1ccc2cc(C(=O)N/N=C/c3sc4ccccc4c3O)ccc2c1,-49,-1,-1,3,10,1,nt,nt
Cn1c(Cl)cnc1C1CC(=O)c2cc(Cl)ccc2O1 (stereo not drawn),3,72*,-2,66*,-11,18,58*,5
Cc1ccc(C(=O)O/N=C(\N)Cc2cccc3ccccc23)cc1,-28,42*,-3,49*,2,33,52*,73*
O=c1ccc2ccc(OCc3nnc(-c4ccccc4Br)o3)cc2o1,nt,6,-1,12,-3,10,nt,nt
O=C(c1cc(COc2ccc(F)cc2Cl)on1)N1CCC(OCc2cccnc2)CC1,-2,52*,-2,53*,-17,3,48*,52*
O=C(NC1CCCCC1)c1cccnc1Sc1ccccc1,-13,16,1,10,0,10,nt,nt
O=C1c2ccccc2C(=O)c2c1ccc1c(=O)n(C3CCCCC3)[nH]c21,-13,50*,4,50*,?,44,39*,54*
CO/N=C/c1ccc(Sc2ccccc2N)c([N+](=O)[O-])c1,-13,44*,-1,49*,-4,29,35*,25
CC(=O)Nc1ccccc1OCc1cnc(Cl)s1,-9,-4,0,0,0,-12,nt,nt
Cc1cc(N2CCC(C)CC2)nc(SCC(=O)c2ccccc2)n1,-3,41*,1,53*,9,34,34*,-37
CCCCCCC(=O)N/N=C1\CCCc2ccccc21,9,9,-3,33,0,17,nt,nt
SMILES,PfHsp90 yeast 2,TIM10 inh,V-ATPase pHluor,tim10-1 inh,SKKanGAS inh,tim23-1 inh,tim10-1 confirm,TIM10 conf
C(=N\N(Cc1ccccc1)c1ccccc1)/c1cccnc1,-20,-1,-1,-4,19,20,nt,nt
Cc1[nH][nH]c(=O)c1C(c1ccc(-c2ccc(Cl)c(C(=O)O)c2)o1)c1c(C)[nH][nH]c1=O,2,nt,2,nt,nt,nt,nt,nt
Cc1cc(C)c2sc(N(CCCN(C)C)C(=O)c3ccc(S(=O)(=O)N4CCCc5ccccc54)cc3)nc2c1,-27,51*,6,54*,26,20,41*,33*
Cc1c(C(=O)N/N=C/c2cccnc2)nnn1-c1nonc1N,-10,-5,-3,8,-5,14,nt,nt
CSc1nnc(-c2cc3c(s2)-c2ccccc2CC3)o1,-19,2,-2,32,17,34,nt,nt
COc1cc(C(=O)NCC(c2cccs2)N2CCOCC2)ccc1OCc1ccc(Cl)cc1 (stereo not drawn),nt,nt,0,nt,nt,nt,nt,nt
CCOC(=O)c1sc(NC(=S)NC(=O)CC(C)C)cc1C,-26,58*,0,53*,-3,7,42*,51*
CCOC(=O)N1CCN(C(=O)Cn2nc(C)n3nc(-c4ccccc4)cc3c2=O)CC1,-14,8,7,7,1,4,nt,nt
Cc1ccc(NC(=O)CSc2nnc(NC3CC3)s2)cc1S(=O)(=O)N1CCOCC1,nt,nt,1,nt,nt,nt,nt,nt
COc1cccc(CNS(=O)(=O)c2ccccc2Br)c1OC,8,nt,2,nt,nt,nt,nt,nt
COc1ccccc1C/C(N)=N/OC(=O)COc1ccc(C)cc1C,1,43*,1,48*,-2,37,42*,35*
CSc1ccccc1NC(=S)N/N=C/c1cccn1Cc1ccc(F)cc1,-63,23,10,44*,44,12,30,nt
O=c1oc2ccccc2nc1/C=C(O)/C=C\c1ccccc1,nt,45*,-1,58*,-16,39,46*,44*
CCOc1cc(/C=N/NC(=O)c2cc(-c3cccnc3)nc3ccccc23)ccc1O,-13,44*,-1,45*,2,39,38*,28
O=C(NNC(=O)c1cc2cc(OC(F)(F)F)ccc2[nH]1)c1cccc(C(F)(F)F)c1,8,-1,-2,-10,-7,6,nt,nt
Cc1cccc(OCCCOc2cccc3cccnc23)c1C,-12,47*,2,46*,58*,48,20,39*
CCOC(=O)c1c(NC(C)=O)sc2c(O)cccc12,-8,50*,4,45*,-7,17,17,38*

# Bioassay records: PubChem BioAssay, several laboratories
